Screening data as filed in PubChem BioAssay.
RAM network inh: blocks the yeast RAM network; S. cerevisiae dse1pr::URA3 reporter, 5-FOA growth OD615, 2 d; analog-sensitive cbk1-as2 kinase mutant strain; inhibition, % at 50 µM; 190,000 tested, 1.8% active;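 active = inhibition above a set limit, 3 SD over mean compound inhibition, cut at about 8.4% in these data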;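 note: 0% = DMSO-only wells with no growth and 100% = 10 µM 1-NA-PP1 full growth; inhibition rescues growth on 5-FOA so higher OD means more RAM inhibition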
WT yeast gro inh: growth inhibition of WT yeast, mitochondrial fusion screen. mitochondrial fusion phenotypic screen, WT strain. inhibition, % at 10 µM. 190,000 tested, 2.1% active; in the data active = inhibition above about 58%; tested in S. cerevisiae
CHOP inhibitor: CHOP inhibition in unfolded protein response; inhibition, % at 10 µM; CHO-K1 CHOP-promoter luciferase, tunicamycin-induced, 15-18 h; 220,000 tested, 3.8% active;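 active = compounds that reduced the stress-induced luciferase reporter signal by more than about 70% of percent inhibition, limit read from the data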;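 note: 0% = tunicamycin plus vehicle and 100% = wells without tunicamycin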
L major viab: Leishmania major promastigote growth inhibition. inhibition, % at 10 µM. 200,000 tested, 9% active. Leishmania major promastigotes, resazurin fluorescence viability; in the data active = inhibition above about 50%;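 note: promastigotes grown with compound for 44 hours at 28 °C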
An asterisk follows results filed as active. An excerpt weighted towards active compounds, which were near 13% of everything screened.

How did Cc1ccc2nc(Cl)c3cc(C(=O)N(CCN(C)C)Cc4ccco4)sc3c2c1 do in these assays?
RAM network inh: -0.2; WT yeast gro inh: 35.2; CHOP inhibitor: 19.9; L major viab: 65.4*

Results for COc1ccc(-c2csc3ncn(-c4ccc(C)cc4)c(=O)c23)cc1OC ?
RAM network inh: 4.1; WT yeast gro inh: -5.8; CHOP inhibitor: 58.3; L major viab: 5.0

How did Cc1ccc(CN2CCN(/N=C/c3cc(Br)cc(Br)c3O)CC2)cc1 do in these assays?
RAM network inh: -1.4; WT yeast gro inh: 47.4; CHOP inhibitor: -18.3; L major viab: 50.8*

What do the screens show for `C/C(=N/Nc1nc(-c2ccccc2)cc(-c2ccc(F)cc2)n1)c1cccc(N)c1`?
RAM network inh: 1.2; WT yeast gro inh: 67.9*; CHOP inhibitor: 56.8; L major viab: 41.5

Results for CCO[C@@H]1OC(C(=O)NCc2ccccc2)=C[C@H](C2CC2)[C@H]1CCCO ?
RAM network inh: 0.9; WT yeast gro inh: -12.6; CHOP inhibitor: 10.2; L major viab: 0.2

How did Cc1cc(NC(=S)N(Cc2ccc(Br)cc2)Cc2ccc(C(=O)O)cc2)ccc1Cl do in these assays?
RAM network inh: 6.1; WT yeast gro inh: 70.4*; CHOP inhibitor: 1.3; L major viab: -4.3

How did N#CC(C#N)=c1ccc2c(c1)N1C3=C(CCCC3)CC3CCCCC31N=2 (centres undefined) do in these assays?
RAM network inh: 7.4; WT yeast gro inh: 72.5*; CHOP inhibitor: -1.8; L major viab: 99.3*

Results for Cc1cc([N+](=O)[O-])ccc1-c1ccc(C2Nc3ccccc3C(=O)N2O)o1 (centres undefined) ?
RAM network inh: 0.5; WT yeast gro inh: 40.3; CHOP inhibitor: 75.7*; L major viab: 99.5*

How did O=C(CCn1cnnn1)Nc1ccc(F)cc1 do in these assays?
RAM network inh: 0.0; WT yeast gro inh: -14.7; CHOP inhibitor: -33.3; L major viab: -7.0

How did C=CCNc1nc(Nc2ccc([N+](=O)[O-])cc2)nc(N2CCCC2)n1 do in these assays?
RAM network inh: 2.6; WT yeast gro inh: 25.0; CHOP inhibitor: -3.8; L major viab: 80.7*

Results for COC(=O)c1cc(NC(=O)Cc2ccc(OC)cc2)cc(C(=O)OC)c1 ?
RAM network inh: 3.7; WT yeast gro inh: 2.4; CHOP inhibitor: 25.1; L major viab: 8.8

Results for CCCCC(=O)N(CCOC)c1nnc(-c2ccccc2C)s1 ?
RAM network inh: 7.0; WT yeast gro inh: -2.6; CHOP inhibitor: 73.5*; L major viab: 8.9

What do the screens show for `O=C(/C=C/NNC(=O)c1ccccc1)c1ccc([N+](=O)[O-])cc1`?
RAM network inh: 0.0; WT yeast gro inh: 5.0; CHOP inhibitor: 37.9; L major viab: 79.5*

What do the screens show for `CCCSC1=N/C(=C\c2ccc([N+](=O)[O-])o2)C(=O)S1`?
RAM network inh: 1.0; WT yeast gro inh: 23.9; CHOP inhibitor: 8.7; L major viab: 3.5

What do the screens show for `CC(=O)c1c(C)[nH]c(C(=O)COc2cc(C)ccc2C(C)C)c1C`?
RAM network inh: 5.2; WT yeast gro inh: 3.8; CHOP inhibitor: 83.2*; L major viab: 12.7

How did CCCCOc1ccc(-c2ncc(N)cn2)cc1 do in these assays?
CHOP inhibitor: 2.8

Results for CCC(=O)NC(=S)Nc1ccc(NC(=O)c2ccc([N+](=O)[O-])cc2Cl)cc1 ?
RAM network inh: 0.7; WT yeast gro inh: 20.4; CHOP inhibitor: 20.8; L major viab: -1.1

What do the screens show for `Cc1cccn2c(=O)c3cc(C(N)=S)c(=N)n(CCCN4CCOCC4)c3nc12`?
RAM network inh: 0.0; WT yeast gro inh: 11.6; CHOP inhibitor: 8.0; L major viab: 64.2*

How did c1ccc2c(c1)CC/C2=N/Nc1nc2ccccc2[nH]1 do in these assays?
RAM network inh: 1.9; WT yeast gro inh: 76.7*; CHOP inhibitor: -25.7; L major viab: 100.2*

How did C=CCn1c(SCC(=O)NC2CCS(=O)(=O)C2)nnc1-c1cc2c(s1)CCC(CC)C2 (centres undefined) do in these assays?
RAM network inh: -1.0; WT yeast gro inh: -9.3; CHOP inhibitor: 44.8; L major viab: -0.7

What do the screens show for `NC(=S)N/N=C/c1cn(-c2ccccc2)nc1-c1cccnc1`?
CHOP inhibitor: -10.7

What do the screens show for `CCCCOC(=O)Nc1ccc(S(=O)(=O)Nc2nc(C)cc(C)n2)cc1`?
RAM network inh: 0.6; WT yeast gro inh: 9.2; CHOP inhibitor: 25.4; L major viab: -6.3

What do the screens show for `Cc1ccc(C(c2c(C)nn(-c3ccccc3)c2N)c2c(C)nn(-c3ccccc3)c2N)cc1`?
RAM network inh: 2.2; WT yeast gro inh: 15.8; CHOP inhibitor: 50.6; L major viab: 95.5*

How did CC(=O)c1ccc(Nc2cc(C)nc3ccccc23)cc1 do in these assays?
RAM network inh: 1.4; WT yeast gro inh: 3.1; CHOP inhibitor: 0.6; L major viab: 40.5

How did Cc1cc(C)cc(NC(=O)C2CCCN(c3nccc(C)n3)C2)c1 (centres undefined) do in these assays?
RAM network inh: -0.3; WT yeast gro inh: -12.3; CHOP inhibitor: 59.6; L major viab: 6.5

What do the screens show for `CS(=O)(=O)N1CCC(C(=O)Nc2cccc(C(F)(F)F)c2)CC1`?
RAM network inh: -0.7; WT yeast gro inh: -13.1; CHOP inhibitor: 4.9; L major viab: -6.8
